Data on 65 compounds can be found in PubChem BioAssay AID2553 (Johns Hopkins Ion Channel Center, 2010).

The whole screen tested about 310,000 compounds, of which about 3,300 (1.1%) were called active.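 Rule for the calls: active = B-score under library mean minus 3 SD, initial fluorescence not abnormally high, positive integrated signal ratio; inactive = the rest.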 The list comes from a sample in which actives are over-represented; it also holds similar structures and randomly drawn compounds.

This experiment deals with Short transient receptor potential channel 6 (Mus musculus) (UniProt Q61143). In words: mouse TRPC6 channel inhibitors, primary screen, cell-based, HEK293, membrane potential dye (AID 2553).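 For B-score: B-score derived from integrated fluorescence ratio over the kinetic read; more negative B-score means stronger inhibition of depolarization.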 The note with it: ACh-evoked depolarization, at 10 µM; stronger effect = lower value.
Short transient receptor potential channel 6 (Mus musculus), sequence (Q61143 whole entry, looked up): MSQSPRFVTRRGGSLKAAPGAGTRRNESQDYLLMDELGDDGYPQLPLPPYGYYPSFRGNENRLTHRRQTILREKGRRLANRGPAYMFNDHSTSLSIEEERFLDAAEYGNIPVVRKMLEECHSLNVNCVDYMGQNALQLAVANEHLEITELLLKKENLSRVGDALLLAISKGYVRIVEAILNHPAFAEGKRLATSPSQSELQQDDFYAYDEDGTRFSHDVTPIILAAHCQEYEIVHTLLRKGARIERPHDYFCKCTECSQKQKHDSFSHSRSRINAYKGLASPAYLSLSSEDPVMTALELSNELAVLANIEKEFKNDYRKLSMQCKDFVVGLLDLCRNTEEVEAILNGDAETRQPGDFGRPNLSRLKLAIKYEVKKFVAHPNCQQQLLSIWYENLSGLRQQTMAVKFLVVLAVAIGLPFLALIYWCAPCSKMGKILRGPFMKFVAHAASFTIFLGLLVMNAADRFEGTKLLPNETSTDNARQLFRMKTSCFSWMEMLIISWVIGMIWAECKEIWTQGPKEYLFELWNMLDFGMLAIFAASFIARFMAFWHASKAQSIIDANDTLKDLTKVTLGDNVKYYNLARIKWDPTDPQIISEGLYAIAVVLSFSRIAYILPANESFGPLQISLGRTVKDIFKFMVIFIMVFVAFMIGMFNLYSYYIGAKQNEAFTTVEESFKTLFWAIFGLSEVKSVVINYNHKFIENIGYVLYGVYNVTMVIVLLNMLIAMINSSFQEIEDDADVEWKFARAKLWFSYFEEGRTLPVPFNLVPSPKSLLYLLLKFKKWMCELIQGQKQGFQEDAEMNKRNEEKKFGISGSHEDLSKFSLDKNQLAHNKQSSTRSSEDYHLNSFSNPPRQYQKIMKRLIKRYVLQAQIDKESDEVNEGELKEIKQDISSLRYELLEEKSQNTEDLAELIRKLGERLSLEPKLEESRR
As to `COc1ccc(/C=C/C(=O)OCC(=O)NCc2cccs2)cc1OC`, the B-score result was “inactive”.
On to `CC(=O)N1CCC(N(C(=O)Nc2ccc(Cl)cc2)C(C)C)CC1`, for which the B-score result is “inactive”.
`Cc1nn(-c2ccc([N+](=O)[O-])cc2)c(N)c1-c1ccccc1`: the B-score entry is “inactive”.
As for `Cc1nnc(SCC(=O)NCCOc2ccc(Cl)cc2)n1-c1ccccc1`, the B-score result is “inactive”.
With `CS(=O)(=O)N1CCN(c2ccc(C(=O)NC3C4CC5CC(C4)CC3C5)cc2[N+](=O)[O-])CC1` (stereo not given) the entry was “inactive”; with `O=C(NCCN1CCOCC1)c1ccc2c(c1)N(Cc1ccc(Cl)cc1)CCS2`, “inactive”.
Regarding `COc1ccc(-c2cc(C(=O)Nc3ccccc3O)c3ccccc3n2)cc1`, the B-score result was “inactive”.
With `COc1cccc(-n2c(=S)[nH]c3c(oc4ccccc43)c2=O)c1`, the B-score result was “inactive”.
As to `COc1ccc(C(C#N)Nc2ccc(C)cc2)cc1` (stereo not given), the B-score result is “inactive”.
Then `CCc1ccc(NC(=O)Cn2nc(C)c([N+](=O)[O-])c2C)cc1`, with “inactive”; and `CCN(CC)CCNc1ccc(Cl)cc1[N+](=O)[O-]`, with “inactive”.
Take `Cc1ccccc1N1C(=O)C2ON(c3ccccc3)C(c3ccncc3)C2C1=O` (stereo not given): the B-score result was “inactive”.
Consider `CCOc1ccc(NC(=O)CSc2nncn2C)cc1`, for which the B-score entry was “inactive”.
Then `COc1ccc2c(c1)C=CC1(O2)N(CCO)c2ccccc2C1(C)C` (stereo not given), with “inactive”.
With `CC(=O)c1c(O)cc2n(c1=O)-c1ccc(Cl)cc1C2(C)C` the entry was “inactive”.
In the case of `CCc1c(O)nc(SCC(=O)Nc2ccccc2)n(C(C)CC)c1=O` (stereo not given), the B-score result is “inactive”.
Turning to `COc1ccc(CNC(=O)c2cc3c(=O)n4ccccc4nc3n(CC3CCCO3)c2=N)cc1` (stereo not given), the B-score is -7.34 (active).
Take `Cn1c(=O)c2c(nc(NCCNC(=O)c3ccco3)n2Cc2ccccc2F)n(C)c1=O`: the B-score entry is “inactive”.
As to `CCOC(=O)CCc1c(C)c(C#N)c2[nH]c3ccccc3n2c1=O`, the B-score result was “inactive”.
Turning to `O=C(c1ccc(-n2cnnn2)cc1)N1CCN(C(c2ccccc2)c2ccccc2)CC1`, the B-score was -5.27 (active).
For `CCn1c(SCC(=O)Nc2ccc(Br)cc2)nc2sc3c(c2c1=O)CCN(C)C3`, the B-score entry was “inactive”.
With `Cc1cc(Nc2ccc(N3CCOCC3)cc2)c2cccc(C)c2n1` the figure was -7.55 (active); with `CCOc1ccccc1-c1cc(C(=O)N/N=C(\C)c2cccnc2)c2ccccc2n1`, “inactive”.
Then `NC(=O)C1=C[C@H](c2csc3ccccc23)C[C@H](OCc2ccc(CO)cc2)O1`, with “inactive”; and `Cc1cccc(NC(=O)Nc2ccc3c(c2)OCO3)n1`, with “inactive”.
In the case of `COc1cccc(NC(=O)Nc2nnc(N3CCCCC3C)s2)c1` (stereo not given), the B-score result is “inactive”.
Turning to `Cc1ccc(-c2nc(CSCC(=O)NC3CCN(Cc4ccccc4)CC3)c(C)o2)cc1`, the B-score result is “inactive”.
Take `Cc1cc2oc(=O)cc(CN3CCN(Cc4ccccc4)CC3)c2cc1C`: the B-score result is “inactive”.
Then `COc1ccc(-c2cc(C3CCN(c4ncccc4[N+](=O)[O-])CC3)[nH]n2)cc1`, with “inactive”.
Take `CC(NC(=O)CCC(=O)N1CCN(S(=O)(=O)c2ccc(Cl)cc2)CC1)c1ccccc1` (stereo not given): the B-score entry was “inactive”.
For `COc1cccc(NC(=O)C/C(C)=N/NC(=O)C2CCCCC2)c1`, the B-score entry was “inactive”.
Take `Cc1cccc(N2CCN(C(c3ccc(N(C)C)cc3)c3nnnn3C(C)(C)C)CC2)c1C` (stereo not given): the B-score entry was “inactive”.
For `Cc1ccc2nc(C)c3c(c2c1)N(c1ccccc1)CC3`, the B-score is -8.61 (active).
Then `CCC(C)(C)c1ccc(OCC(=O)N(C)C)c(C(C)(C)CC)c1`, with “inactive”; and `CCCC(C)C(=O)NCc1ccncc1` (stereo not given), with “inactive”; and `CC(=O)c1ccc(N2CCN(C(=O)C3CCN(S(=O)(=O)c4ccc5c(c4)CC(C)N5C(=O)C4CC4)CC3)CC2)cc1` (stereo not given), with “inactive”.
Regarding `NC(=O)c1cc2ccccc2o/c1=N/NC(=O)c1cccc(F)c1`, the B-score entry was “inactive”.
In the case of `CCOC(=O)C(CCOc1cccc(CC)c1)C(=O)OCC`, the B-score result was “inactive”.
In the case of `CCOc1ccc(C(=O)N(Cc2ccc(N(C)C)cc2)C2CCS(=O)(=O)C2)cc1` (stereo not given), the B-score result was “inactive”.
On to `CCOCCCNCc1cc(Br)ccc1OCC`, for which the B-score result is “inactive”.
Regarding `CCOC(=O)N1CCN(C(=O)COc2ccc3oc4c(c3c2)CCCC4)CC1`, the B-score is -5.45 (active).
Consider `Cc1cc(OCc2ccc(C(=O)Nc3ccc(C(=O)O)cc3)o2)ccc1Cl`, for which the B-score result is “inactive”.
For `c1ccc(C2c3[nH]c4ccccc4c3CCN2Cc2cccn2-c2cccnc2)nc1` (stereo not given), the B-score is -6.75 (active).
`CCOc1ccc(C2/C(=C(/O)c3ccc4c(c3)CC(C)O4)C(=O)C(=O)N2CCCn2ccnc2)cc1` (stereo not given): the B-score entry is “inactive”.
With `Nc1c(N(CCO)C(=O)C2CCCCC2)c(=O)[nH]c(=O)n1Cc1ccccc1`, the B-score entry is “inactive”.
With `Cc1ccc(NC(=O)CCOc2ccccc2)cc1S(=O)(=O)Nc1ccccc1Cl`, the B-score entry was “inactive”.
With `Cc1ccc(C(=O)N2CC(=O)Nc3ccc(F)cc3C2c2ccc(F)cc2)cc1` (stereo not given), the B-score result was “inactive”.
Regarding `Cc1ccc2c(c1)N(CC(=O)N1CCC(O)CC1)C(=O)CO2`, the B-score result is “inactive”.
Then `CCc1ccc(OCC(=O)N(Cc2ccccc2)C2CCS(=O)(=O)C2)cc1` (stereo not given), with -6.07 (active); and `C=C(C)c1cccc(C(C)(C)NC(=O)NC2CCCC2)c1`, with “inactive”; and `COC(=O)c1cccc(N(C(=O)c2ccco2)C(C(=O)NC2CCCC2)c2ccco2)c1` (stereo not given), with “inactive”.
In the case of `Cn1c(=O)n(C)c2cc(C(=O)Nc3ccc4c(c3)OCO4)ccc21`, the B-score was -7.03 (active).
Take `Cc1ccccc1NC(=O)CNc1ccccc1N1CCCCC1`: the B-score was -6.42 (active).
For `CCC(C)(C)NC(=O)C(c1ccc(OC)cc1)N(C(=O)CCC(=O)Nc1cc(C)on1)c1ccc(OC)cc1OC` (stereo not given), the B-score entry is “inactive”.
As for `CN(C)/C=C/C(=O)c1cnc2sccn2c1=O`, the B-score result was “inactive”.
With `COc1ccccc1NS(=O)(=O)N(C)C`, the B-score entry was “inactive”.
For the compound `Cc1cccc(-c2nc(Nc3ccc(O)cc3)c3ccccc3n2)c1`, the B-score result was “inactive”.
With `O=S(=O)(Nc1ccccc1Br)c1cccs1` the entry was “inactive”.
In the case of `Fc1ccccc1Cn1cnc(NC(=S)NCCc2ccccc2)n1`, the B-score result is “inactive”.
With `OCCC1CN(Cc2ccc3nsnc3c2)CCN1C1CCCCC1` (stereo not given), the B-score was -5.65 (active).
Regarding `Nc1ccc(C(=O)N2CCN(S(=O)(=O)c3ccc(Cl)cc3)CC2)cc1[N+](=O)[O-]`, the B-score was -5.95 (active).
As to `CCc1nnc(NC(=O)CSc2nnnn2-c2cccc(C(C)=O)c2)s1`, the B-score result is “inactive”.
For `O=C(CSc1nnnn1C1CCCC1)N1CCCCC1`, the B-score entry is “inactive”.
Take `CCOc1ccc(Nc2nc(Cl)nc(N3CCN(c4ccc(OC)cc4)CC3)n2)cc1`: the B-score entry is “inactive”.
With `Cn1c(/C(C#N)=C2/CCCCCN2)nc2ccccc21`, the B-score is -6.04 (active).
